# According to PubChem BioAssay (NCATS):
# “And” between values parts separate entries of the source, which are not always exact repeats. Equal values may be shown once. A number with no mark means an inactive call. Records with an inconclusive call do not appear. A call without a number means that no potency is given here. The source made the active and inactive calls. Unless noted, calls follow the shape of the dose curve; as a rule, active = well fitted curve in the direction sought with a large enough effect; inconclusive = small, poorly fitted or top-dose-only effect, or another doubt; inactive = no such curve, though single readings can be large; an effect the other way counts as inactive or inconclusive.
# Tests used:
# [1] = Drug repurposing screens with cells derived from glioblastoma tumor samples (AID 1345199); details: GBM patient neurospheres viability, ATP luminescence, 48 h; also: nearly all actives have a fitted effect of over 40% in size; also: potency is read from the fitted curve at half-maximal effect
# Method in brief: (§1)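 Primary testing used CD133+ neurospheres from four GBM patients, seven concentrations, 48 h exposure and ATP-based viability; confirmation added three slower-growing patient lines.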
# [2] = test system: C33A; experiment: Primary qHTS to identify gynecologic anti-cancer compounds using libraries of approved drugs and bioactive compounds (AID 1345084); details: Gynecologic cancer cell panel viability, ATPlite luminescence, 48 h; series mostly up to 57.5 µM; also: nearly all actives have a fitted effect of over 55% in size; also: potency is read from the fitted curve at half-maximal effect
# Method in brief: (§2)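 Cytotoxicity screen measuring ATP content by luciferase luminescence. Each compound is applied at five concentrations for 48 h at 37 C with 5% CO2.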
# [3] = test system: CAOV3; experiment: as above; details: Gynecologic cancer cell panel viability, ATPlite luminescence, 48 h; series mostly up to 57.5 µM
# Method in brief: as §2
# [4] = test system: CASKI; experiment: as above; details: Gynecologic cancer cell panel viability, ATPlite luminescence, 48 h; series mostly up to 57.5 µM
# Method in brief: as §2
# [5] = test system: Es-2; experiment: as above; details: Gynecologic cancer cell panel viability, ATPlite luminescence, 48 h; series mostly up to 57.5 µM
# Method in brief: as §2
# [6] = test system: HeLa; experiment: as above; details: Gynecologic cancer cell panel viability, ATPlite luminescence, 48 h; series mostly up to 57.5 µM
# Method in brief: as §2
# [7] = test system: Hek293T; experiment: as above; details: Gynecologic cancer cell panel viability, ATPlite luminescence, 48 h, control line for the selectivity index; series mostly up to 57.5 µM
# Method in brief: as §2
# [8] = test system: JEG-3; experiment: as above; details: Gynecologic cancer cell panel viability, ATPlite luminescence, 48 h; series mostly up to 57.5 µM
# Method in brief: as §2
# [9] = test system: OV90; experiment: as above; details: Gynecologic cancer cell panel viability, ATPlite luminescence, 48 h; series mostly up to 57.5 µM
# Method in brief: as §2
# [10] = test system: PA-1; experiment: as above; details: Gynecologic cancer cell panel viability, ATPlite luminescence, 48 h; series mostly up to 57.5 µM
# Method in brief: as §2
# [11] = test system: SKOV3; experiment: as above; details: Gynecologic cancer cell panel viability, ATPlite luminescence, 48 h; series mostly up to 57.5 µM
# Method in brief: as §2
# [12] = test system: Tov-21-G; experiment: as above; details: Gynecologic cancer cell panel viability, ATPlite luminescence, 48 h; series mostly up to 57.5 µM
# Method in brief: as §2
# [13] = test system: Tov112D; experiment: as above; details: Gynecologic cancer cell panel viability, ATPlite luminescence, 48 h; series mostly up to 57.5 µM
# Method in brief: as §2
# [14] = test system: astro; experiment: Drug repurposing screens with cells derived from glioblastoma tumor samples (AID 1345199); details: viability, ATP luminescence, 48 h; series mostly up to 45.9 µM; also: nearly all actives have a fitted effect of over 40% in size; also: potency is read from the fitted curve at half-maximal effect
# Method in brief: as §1
# [15] = qHTS assay to identify inhibitors of the type 1 interferon - major histocompatibility complex class I in skeletal muscle: Counter screen cell viability and HiBit confirmation (AID 1347412); details: iHSKM muscle cells + IFN-b, HiBiT or CellTiter-Glo, 24 h; also: potency is read from the fitted curve at half-maximal effect; nearly all actives have a fitted effect of over 60% in size
# Method in brief: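 Duplicate plates, pinned identically: one read for HiBiT-tagged endogenous HLA-B luminescence, the other for ATP-content viability via CellTiter Glo. Cells were genome-engineered human myoblasts given 4 ng/ml IFN-b; compounds 12-pt, 1:3 from 46 uM final; 24 hr exposure.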
# [16] = target: Nuclear receptor subfamily 1 group I member 2 (Rattus norvegicus) (UniProt Q9R1A7); experiment: qHTS assay for small molecule activators of the rat pregnane X receptor (rPXR) signaling pathway (AID 651751; call rule not given here); details: rPXR reporter cells, luciferase (One-Glo), 24 h
# Chain of Nuclear receptor subfamily 1 group I member 2 (Rattus norvegicus) (Q9R1A7 whole entry, looked up): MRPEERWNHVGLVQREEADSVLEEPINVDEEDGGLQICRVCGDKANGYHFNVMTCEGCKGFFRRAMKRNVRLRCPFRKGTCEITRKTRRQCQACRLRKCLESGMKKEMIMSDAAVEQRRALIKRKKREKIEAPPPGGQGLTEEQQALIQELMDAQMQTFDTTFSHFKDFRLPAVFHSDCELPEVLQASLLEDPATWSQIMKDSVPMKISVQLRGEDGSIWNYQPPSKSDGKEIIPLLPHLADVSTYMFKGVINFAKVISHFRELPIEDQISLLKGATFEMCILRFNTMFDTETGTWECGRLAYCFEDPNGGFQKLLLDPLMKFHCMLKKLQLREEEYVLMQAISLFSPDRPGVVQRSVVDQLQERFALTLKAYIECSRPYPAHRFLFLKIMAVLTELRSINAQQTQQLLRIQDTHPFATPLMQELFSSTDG
# [17] = qHTS assay for small molecule activators of the human pregnane X receptor (PXR) signaling pathway (AID 720659; call rule not given here); details: DPX-2 HepG2 CYP3A4-luciferase, 24 h; series mostly up to 92.3 µM
# [18] = test system: UISO; experiment: qHTS assay to identify novel small-molecules to repurpose for Merkel cell carcinoma treatment (AID 1296009); details: MCC and control cell lines, CellTiter-Glo viability, 72 h; series mostly up to 46 µM; also: nearly all actives have a fitted effect of over 60% in size
# Method in brief: (§3)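 Cell viability measured by CellTiter-Glo following 72 hr compound treatment at 37 degree celsius, with NPC and MIPE libraries tested in 8- and 11-point concentration series.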
# [19] = test system: NIH3T3; experiment: as above; details: MCC and control cell lines, CellTiter-Glo viability, 72 h; at 44.8 µM (top of the series)
# Method in brief: as §3
# [20] = test system: WaGa; experiment: as above; details: MCC and control cell lines, CellTiter-Glo viability, 72 h; series mostly up to 46 µM
# Method in brief: as §3
# [21] = at 45.9 µM (top of the series), tumour line B
# [22] = at 45.9 µM (top of the series), tumour line D
# [23] = at 46.1 µM (top of the series), tumour line C
compound,measurement,setting,value
C#C[C@]1(O)CC[C@@H]2[C@H]3CCC4=CC(=O)CC[C@H]4[C@H]3C(=C)C[C@@]21CC,"activity, negative = cell killing",[1]; [21],2.86%
same,"activity, negative = cell killing",[1]; [22],-28.7%
same,Potency,[1]; tumour line A,22.4 µM (active)
C=C1[C@H](CO)[C@@H](O)C[C@@H]1n1cnc2c(=O)[nH]c(N)nc21,Potency,[2],inactive
same,Potency,[3],inactive
same,Potency,[4],inactive
same,Potency,[5],inactive
same,Potency,[6],inactive
same,Potency,[7],inactive
same,Potency,[8],inactive
same,Potency,[9],inactive
same,Potency,[10],inactive
same,outcome,[11],inactive
same,Potency,[12],inactive
same,outcome,[13],inactive
same,"activity, negative = cell killing",[1]; [21],-13.2%
same,"activity, negative = cell killing",[1]; [23],-24%
same,Potency,[14],inactive
C/C(=C\C(=O)OCCCCCCCCC(=O)O)C[C@@H]1OC[C@H](C[C@@H]2O[C@H]2[C@@H](C)[C@H](C)O)[C@@H](O)[C@H]1O,Potency,[2],inactive
same,Potency,[3],inactive
same,Potency,[4],inactive
same,Potency,[5],inactive
same,Potency,[6],inactive
same,Potency,[7],inactive
same,Potency,[8],inactive
same,Potency,[9],inactive
same,Potency,[10],inactive
same,Potency,[12],inactive
same,outcome,[13],inactive
same,"activity, negative = cell killing",[1]; [21],-19.6%
same,"activity, negative = cell killing",[1]; [22],-9.28%
same,"activity, negative = cell killing",[1]; [23],-21.4%
Nc1nc(NC2CC2)c2ncn([C@@H]3C=C[C@@H](CO)C3)c2n1,"activity, negative = cell killing",[1]; [23],-22.1%
same,Potency,[1]; tumour line A,35.5 µM (active)
C[C@H]1O[C@@H](O[C@H]2[C@@H](O)C[C@H](O[C@H]3[C@@H](O)C[C@H](O[C@H]4CC[C@@]5(C)[C@H](CC[C@@H]6[C@@H]5C[C@@H](O)[C@]5(C)[C@@H](C7=CC(=O)OC7)CC[C@]65O)C4)O[C@@H]3C)O[C@@H]2C)C[C@H](O)[C@@H]1O,Potency,[2],0.0794 µM (active)
same,Potency,[3],0.282 µM (active)
same,Potency,[4],0.447 µM (active)
same,Potency,[5],0.316 µM (active)
same,Potency,[6],0.282 µM (active)
same,Potency,[7],0.316 µM (active)
same,Potency,[9],0.631 µM (active)
same,Potency,[10],0.282 µM (active)
same,Potency,[12],0.1 µM (active)
same,Potency,[14],0.316 µM (active)
same,Potency,[15],0.0394 µM (active)
same,max response,[16],-0.0646% and -4.92%
same,outcome,[17],inactive
CC1=C(/C=C/C(C)=C/C=C/C(C)=C/C(=O)Oc2c(C)c(C)c3c(c2C)CC[C@@](C)(CCC[C@H](C)CCC[C@H](C)CCCC(C)C)O3)C(C)(C)CCC1,"activity, negative = cell killing",[1]; [21],-7.62%
same,"activity, negative = cell killing",[1]; [22],-2.61%
same,Potency,[1]; tumour line A,25.1 µM (active)
COc1ccc2nc(NC(=O)Nc3ccccc3)sc2c1,outcome,[18],inactive
same,Potency,[4],12.6 µM (active)
same,Potency,[5],8.91 µM (active)
same,Potency,[7],14.1 µM (active)
same,Potency,[8],20 µM (active)
same,Potency,[9],22.4 µM (active)
same,Potency,[10],25.1 µM (active)
same,Potency,[14],7.94 µM (active)
CC(C)(C)c1ccc(CN2CCN(C(c3ccccc3)c3ccc(Cl)cc3)CC2)cc1 (centres undefined),outcome,[19],inactive
same,Potency,[2],inactive
same,Potency,[3],inactive
same,Potency,[4],inactive
same,Potency,[5],inactive
same,Potency,[6],inactive
same,Potency,[7],inactive
same,Potency,[8],inactive
same,Potency,[9],inactive
same,Potency,[10],inactive
same,outcome,[11],inactive
same,Potency,[12],inactive
same,outcome,[13],inactive
same,Potency,[14],35.5 µM (active)
CC1CC(OC(=O)C(O)c2ccccc2)CC(C)(C)C1 (centres undefined),Potency,[2],inactive
same,Potency,[3],inactive
same,Potency,[4],inactive
same,Potency,[5],inactive
same,Potency,[6],inactive
same,Potency,[7],inactive
same,Potency,[8],inactive
same,Potency,[9],inactive
same,Potency,[10],inactive
same,outcome,[11],inactive
same,Potency,[12],inactive
same,outcome,[13],inactive
same,"activity, negative = cell killing",[1]; [21],-16.2%
same,"activity, negative = cell killing",[1]; [22],6.83%
same,"activity, negative = cell killing",[1]; [23],-12.1%
same,Potency,[14],inactive
Cc1c(N)nc([C@H](CC(N)=O)NC[C@H](N)C(N)=O)nc1C(=O)N[C@H](C(=O)N[C@H](C)[C@@H](O)[C@H](C)C(=O)N[C@H](C(=O)NCCc1nc(-c2nc(C(=O)NCCCCN=C(N)N)cs2)cs1)[C@@H](C)O)[C@@H](O[C@@H]1O[C@@H](CO)[C@@H](O)[C@H](O)[C@@H]1O[C@H]1O[C@H](CO)[C@@H](O)[C@H](OC(N)=O)[C@@H]1O)c1cnc[nH]1,"activity, negative = cell killing",[1]; [21],-16.7%
same,"activity, negative = cell killing",[1]; [23],-15.4%
Nc1ccc(N=Nc2ccccc2)c(N)n1,outcome,[18],inactive
same,outcome,[20],inactive
same,Potency,[2],inactive
same,Potency,[3],inactive
same,Potency,[4],inactive
same,Potency,[5],inactive
same,Potency,[7],inactive
same,Potency,[8],inactive
same,outcome,[11],inactive
same,Potency,[12],inactive
same,outcome,[13],inactive
Oc1ccc(/C=C/c2cc(O)cc(O)c2)cc1,outcome,[18],inactive
same,Potency,[5],25.1 µM (active)
same,Potency,[12],22.4 µM (active)
same,Potency,[14],4.47 µM (active)
same,max response,[16],-2.85% and -10.8%
CN(C)CCCSc1ccccc1NC(=O)/C=C/c1ccccc1,outcome,[18],inactive
same,outcome,[20],inactive
same,Potency,[2],inactive
same,Potency,[3],inactive
same,Potency,[4],inactive
same,Potency,[5],inactive
same,Potency,[6],inactive
same,Potency,[7],inactive
same,Potency,[8],inactive
same,Potency,[10],inactive
same,outcome,[11],inactive
same,Potency,[12],inactive
same,outcome,[13],inactive
same,"activity, negative = cell killing",[1]; [21],-25.4%
same,Potency,[1]; tumour line A,10 µM (active)
same,Potency,[14],inactive
O=C(O)Cc1cc(I)c(Oc2ccc(O)c(I)c2)c(I)c1,outcome,[19],inactive
same,Potency,[2],inactive
same,Potency,[3],inactive
same,Potency,[4],inactive
same,Potency,[5],inactive
same,Potency,[6],inactive
same,Potency,[7],inactive
same,Potency,[8],inactive
same,Potency,[9],inactive
same,Potency,[10],inactive
same,outcome,[11],inactive
same,Potency,[12],inactive
same,outcome,[13],inactive
same,"activity, negative = cell killing","[1]; at 20 µM (top of the series), tumour line C",-19.1%
same,"activity, negative = cell killing","[1]; at 21.2 µM (top of the series), tumour line B",6.94%
same,"activity, negative = cell killing","[1]; at 21.2 µM (top of the series), tumour line D",9.76%
same,"activity, negative = cell killing","[1]; at 21.3 µM (top of the series), tumour line A",-9.11%
